Data: PubChem BioAssay AID1495 (Sanford-Burnham Center for Chemical Genomics, 2009)
Potency and affinity values are given separately. Active and inactive are the calls of the source.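 How the source made its calls: active means calorimetric dissociation constant under 10 µM against either the substrate-binding domain or full-length DnaK; inactive means the rest.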

The compounds below were run against Chaperone protein DnaK (Escherichia coli) (UniProt C3TRK2) (assay: DnaK beta-domain binding affinity, SAR follow-up, orthogonal assay for DnaK modulator project, biophysical, isothermal titration calorimetry, full-length DnaK (AID 1495)). Settings: purified DnaK.

Compound | outcome
Cc1ccc(C(=O)NCc2ccc(Cl)cc2)o1 | inactive
Cc1ccc(C(=O)NCc2ccc(F)cc2)o1 | inactive
O=C(Nc1ncc2ccccc2n1)c1cccs1 | active
Cc1ccc(CNC(=O)c2ccc([N+](=O)[O-])o2)cc1 | inactive
O=C(NCc1ccccc1F)c1cccs1 | inactive
